Results as given in PubChem BioAssay AID1159580 (chemical genetic matrix, 2015).
Out of some 5,500 compounds screened, about 2,000 (36%) were called active. Inconclusive results (about 18%) are left out. Rule as the data show it: active = normalized growth mostly below about 0.91 (no sharp cut-off); inconclusive = no clear call, values can overlap the other calls; inactive = mostly above about 0.92. Some of the results follow.

Assay: chemical genetic growth profiling, strain panel (AID 1159580);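 also: tested at 20 µM; growth read once vehicle control cultures reached saturation at 30 °C; 1 = growth at the plate median or of vehicle wells; lower values mean less growth of the strain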
Conditions: growth OD

Measured: normalized growth

CCC(=O)OC1[C@@H]2CC3=C4CC(=O)O[C@@H](c5ccoc5)[C@]4(C)CCC3[C@@](C)(C2=O)[C@@H](CC(=O)OC)C1(C)C (stereo partly specified)
inactive: S. cerevisiae deletion strains, locus YJR066W, strain TOR1, active compounds read low 0.936 | S. cerevisiae deletion strains, locus YKL009W, strain mrt4, active compounds read low 1 | S. cerevisiae deletion strains, locus YKL068W, active compounds read low 1.01 | S. cerevisiae deletion strains, locus YKL085W, strain MDH1 (second series), active compounds read low 1 | S. cerevisiae deletion strains, locus YKL085W, strain MDH1, active compounds read low 1 | S. cerevisiae deletion strains, locus YKL160W, strain elf1, active compounds read low 1.01 | S. cerevisiae deletion strains, locus YKL190W, strain CNB1, active compounds read low 0.999 | S. cerevisiae deletion strains, locus YKR001C, strain vps1, active compounds read low 1.02 | S. cerevisiae deletion strains, locus YKR026C, strain gcn3, active compounds read low 0.991 | S. cerevisiae deletion strains, locus YKR091W, strain srl3, active compounds read low 0.984 | S. cerevisiae deletion strains, locus YLL001W, strain dnm1, active compounds read low 1 | S. cerevisiae deletion strains, locus YLL026W, active compounds read low 0.988 | S. cerevisiae deletion strains, locus YLL041C, strain sdh2, active compounds read low 0.992 | S. cerevisiae deletion strains, locus YLR027C, strain aat2, active compounds read low 0.992 | S. cerevisiae deletion strains, locus YLR039C, strain RIC1, active compounds read low 0.884 | S. cerevisiae deletion strains, locus YLR058C, strain SHM2, active compounds read low 1 | S. cerevisiae deletion strains, locus YLR102C, strain apc9, active compounds read low 1.02 | S. cerevisiae deletion strains, locus YLR113W, strain HOG1, active compounds read low 1.01 | S. cerevisiae deletion strains, locus YLR221C, strain rsa3, active compounds read low 0.985 | S. cerevisiae deletion strains, locus YLR258W, strain gsy2, active compounds read low 1.01 | S. cerevisiae deletion strains, locus YLR262C, strain YPT6 (second series), active compounds read low 0.908 | S. cerevisiae deletion strains, locus YLR262C, strain YPT6, active compounds read low 0.782 | S. cerevisiae deletion strains, locus YLR268W, strain sec22, active compounds read low 0.997 | S. cerevisiae deletion strains, locus YLR320W, strain mms22, active compounds read low 0.976 | S. cerevisiae deletion strains, locus YLR342W, strain FKS1, active compounds read low 0.981 | S. cerevisiae deletion strains, locus YLR357W, strain rsc2, active compounds read low 1.03 | S. cerevisiae deletion strains, locus YLR370C, strain arc18, active compounds read low 0.983 | S. cerevisiae deletion strains, locus YLR371W, strain rom2, active compounds read low 1.01 | S. cerevisiae deletion strains, locus YLR384C, strain iki3, active compounds read low 1 | S. cerevisiae deletion strains, locus YLR418C, strain cdc73, active compounds read low 1.03 | S. cerevisiae deletion strains, locus YML016C, strain PPZ1, active compounds read low 1 | S. cerevisiae deletion strains, locus YML032C, strain rad52, active compounds read low 1.02 | S. cerevisiae deletion strains, locus YML120C, strain ndi1, active compounds read low 0.999 | S. cerevisiae deletion strains, locus YML124C, strain tub3, active compounds read low 1.01 | S. cerevisiae deletion strains, locus YMR058W, strain fet3, active compounds read low 0.994 | S. cerevisiae deletion strains, locus YMR078C, strain ctf18, active compounds read low 1.02 | S. cerevisiae deletion strains, locus YMR125W, strain sto1, active compounds read low 0.996 | S. cerevisiae deletion strains, locus YMR129W, active compounds read low 0.998 | S. cerevisiae deletion strains, locus YMR205C, strain PFK2, active compounds read low 0.995 | S. cerevisiae deletion strains, locus YMR223W, strain ubp8, active compounds read low 1.01 | S. cerevisiae deletion strains, locus YMR231W, strain pep5, active compounds read low 0.955 | S. cerevisiae deletion strains, locus YMR307W, strain GAS1, active compounds read low 0.842 | S. cerevisiae deletion strains, locus YNL067W, strain RPL9B, active compounds read low 1.01 | S. cerevisiae deletion strains, locus YNL071W, strain lat1, active compounds read low 0.993 | S. cerevisiae deletion strains, locus YNL153C, strain GIM3, active compounds read low 1.02 | S. cerevisiae deletion strains, locus YNL183C, strain NPR1, active compounds read low 0.946 | S. cerevisiae deletion strains, locus YNL209W, strain ssb2, active compounds read low 1 | S. cerevisiae deletion strains, locus YNL233W, strain BNI4, active compounds read low 0.954 | S. cerevisiae deletion strains, locus YNL248C, strain rpa49, active compounds read low 0.992 | S. cerevisiae deletion strains, locus YNL250W, strain rad50, active compounds read low 1.01 | S. cerevisiae deletion strains, locus YNL271C, strain bni1, active compounds read low 1.01 | S. cerevisiae deletion strains, locus YNL298W, strain CLA4, active compounds read low 1.03 | S. cerevisiae deletion strains, locus YNL307C, strain MCK1, active compounds read low 1.01 | S. cerevisiae deletion strains, locus YNL322C, strain KRE1 (second series), active compounds read low 0.996 | S. cerevisiae deletion strains, locus YNL322C, strain KRE1, active compounds read low 0.992 | S. cerevisiae deletion strains, locus YNR049C, strain mso1, active compounds read low 0.989 | S. cerevisiae deletion strains, locus YNR052C, strain pop2, active compounds read low 1.03 | S. cerevisiae deletion strains, locus YOL012C, strain htz1 1.24 | S. cerevisiae deletion strains, locus YOL147C, strain pex11, active compounds read low 1.02 | S. cerevisiae deletion strains, locus YOR001W, strain rrp6, active compounds read low 0.994 | S. cerevisiae deletion strains, locus YOR061W, strain CKA2, active compounds read low 0.996 | S. cerevisiae deletion strains, locus YOR069W, strain VPS5, active compounds read low 1 | S. cerevisiae deletion strains, locus YOR070C, strain gyp1, active compounds read low 0.988 | S. cerevisiae deletion strains, locus YOR080W, strain dia2, active compounds read low 0.981 | S. cerevisiae deletion strains, locus YOR083W, strain WHI5, active compounds read low 1.02 | S. cerevisiae deletion strains, locus YOR106W, strain vam3, active compounds read low 1.03 | S. cerevisiae deletion strains, locus YOR136W, strain idh2, active compounds read low 1.02 | S. cerevisiae deletion strains, locus YOR144C, strain elg1, active compounds read low 1.01 | S. cerevisiae deletion strains, locus YOR184W, strain ser1, active compounds read low 0.989 | S. cerevisiae deletion strains, locus YOR231W, strain MKK1, active compounds read low 1.01 | S. cerevisiae deletion strains, locus YOR265W, strain rbl2, active compounds read low 0.994 | S. cerevisiae deletion strains, locus YOR270C, strain vph1, active compounds read low 0.858 | S. cerevisiae deletion strains, locus YOR290C, strain snf2, active compounds read low 0.996 | S. cerevisiae deletion strains, locus YOR316C, strain cot1, active compounds read low 1.01 | S. cerevisiae deletion strains, locus YPL051W, strain arl3, active compounds read low 0.982 | S. cerevisiae deletion strains, locus YPL055C, strain LGE1, active compounds read low 1.01 | S. cerevisiae deletion strains, locus YPL078C, strain atp4, active compounds read low 1.02 | S. cerevisiae deletion strains, locus YPL106C, strain sse1, active compounds read low 1.04 | S. cerevisiae deletion strains, locus YPL240C, strain hsp82, active compounds read low 0.99 | S. cerevisiae deletion strains, locus YPL256C, strain CLN2, active compounds read low 0.983 | S. cerevisiae deletion strains, locus YPR119W, strain clb2, active compounds read low 1.01 | S. cerevisiae deletion strains, locus YPR141C, strain kar3, active compounds read low 1.01 | S. cerevisiae deletion strains, locus YPR163C, strain tif3, active compounds read low 1.01 | S. cerevisiae deletion strains, locus YPR167C, strain met16, active compounds read low 0.998 | S. cerevisiae deletion strains, strain wtn01, active compounds read low 1.07 | S. cerevisiae strains, strain wild type, active compounds read low 0.976
